Results taken from PubChem BioAssay (NCATS).
Records with an inconclusive call do not appear. Entries that show only a call come without a potency. Activity calls are given as the source filed them. Calls follow the shape of the dose curve; as a rule, active = well fitted inhibition curve with a large enough effect; inconclusive = small, poorly fitted or top-dose-only effect; inactive = flat fitted curve, though single readings scatter. Where a SMILES comes first, the peptide text is derived from it. The star is where a group is joined. AFC = O=c1cc(C(F)(F)F)c2ccc(N*)cc2o1

Test: P-glycoprotein substrates identified in KB-8-5-11 adenocarcinoma cell line, qHTS therapeutic library screen (AID 1346987); also: nearly all actives have a fitted effect of over 65% in size
Conditions: KB-8-5-11 (P-gp overexpressing) viability, CellTiter-Glo, 72 h; series mostly up to 44.5 µM
How it was run: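 Luminescence from CellTiter-Glo, read 5 min after addition, quantified survival of KB-8-5-11 (P-gp-overexpressing) cells exposed to compounds for 72 h. AC50 was derived from concentration-response curves.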
Potency is read from the fitted curve at half-maximal effect.

SMILES	Potency	activity change, negative = cytotoxicity
C[C@@H]1CC[C@]2(C)C3(C)CC[C@@]2(OC3=O)[C@@]12C[C@H](c1ccoc1)OC2=O	inactive	–
CC(=O)N(O)CCCCCN1C(=O)CCC1=O	inactive	–
CC1(CO)CC2C(O)C(=O)C3(CO)CC3(C)C2C1 (centres undefined)	inactive	–
C=C1C[C@@]23CC[C@@H]4[C@](C)(C(=O)O)CCC[C@@]4(C)C2=CC[C@H]1C3	inactive	–
CC(C)C(=O)O[C@@H]1[C@@H](O)[C@@H](O[C@H]2O[C@H](CO)[C@@H](O)[C@H](O)[C@H]2O)O[C@H](CO)[C@H]1O	inactive	–
C=C1CCC2C(C)(CO[C@@H]3O[C@H](CO)[C@@H](O)[C@H](O)[C@H]3O)C(O)CCC2(C)C1C(=O)CC1=CCOC1=O (some centres undefined)	inactive	–
CN1C(=O)c2ccccc2NC(=O)[C@]12O[C@@H]2c1cccc(O)c1	inactive	–
NS(=O)(=O)NCCNc1nonc1C(=Nc1ccc(F)c(Br)c1)NO	inactive	–
CC(=O)N1CCN(NC(=O)c2ccc(F)cc2)CC1	inactive	–
CC(=O)N[C@@H](CC(C)C)C(=O)N[C@@H](CCC(=O)O)C(=O)N[C@@H](CCC(=O)O)C(=O)N[C@@H](CC(=O)O)C(=O)Nc1ccc2c(C(F)(F)F)cc(=O)oc2c1 (Ac-LEED-{AFC})	inactive	–
CC1CCCC2OC2C(=O)c2c(O)cc(O)cc2CC(=O)O1 (centres undefined)	inactive	–
C(#Cc1cccc(CN2CCOCC2)c1)CCN1CCCCC1	inactive	–
C[C@]1(O)CC[C@@H]2C(C(=O)O)=CO[C@@H](O[C@@H]3O[C@H](COC(=O)c4ccc(O)cc4)[C@@H](O)[C@H](O)[C@H]3O)[C@@H]21	inactive	–
COc1cc(/C=C/C(=O)OC2CC3CCC2(C)C3(C)C)ccc1O (centres undefined)	inactive	–
C=C(C)[C@@H](C)[C@H]1O[C@]23C[C@]4(CO2)C(CCC2[C@@]5(C)CC[C@H](O[C@@H]6OC[C@H](O)[C@H](O[C@@H]7O[C@H](CO)[C@@H](O)[C@H](O)[C@H]7O)[C@H]6O[C@@H]6O[C@@H](CO)[C@H](O)[C@H]6O)C(C)(C)C5CC[C@]24C)C3[C@@](C)(O)[C@@H]1OC(C)=O (some centres undefined)	–	4.3% [at 9.29 µM] (inactive)
COc1cc(N2CCC(O)CC2)ccc1Nc1cc(Nc2ccccc2S(=O)(=O)C(C)C)c2cc[nH]c2n1	11.4 µM (active)	–
C=C1CCC(OC(C)=O)C2(C)CC3(O)OC(=O)C(C)=C3CC12 (centres undefined)	inactive	–
COC(=O)c1ccc(O[C@@H]2O[C@H](CO)[C@@H](O)[C@H](O)[C@H]2O)c(OC)c1	inactive	–
C/C(=C/CCC(CO)C1CCC2(C)C3CCC4C(C)(C)C(OC5OC(CO)C(O)C(O)C5O)CC(O)C45CC35CCC12C)COC1OC(CO)C(O)C(O)C1O (centres undefined)	inactive	–
C=CC1(C)CC(OC(=O)C(=C)C(O)COC(C)=O)C(C(=C)C(=O)OC)C(O)C1C(=C)CO (centres undefined)	inactive	–
C/C=C/C=C/C=C/C(=O)O[C@@H]1C=C(CO)C(O)(C(=O)O)[C@@]2(C)CCCC(C)(C)[C@H]12 (some centres undefined)	inactive	–
OC[C@H]1O[C@@H](OCCc2ccc(O)cc2)[C@H](O)[C@@H](O)[C@@H]1O	inactive	–
CC1(C)CC2C3=CCC4C5(C)CCC(OC6OC(CO)C(O)C(OC7OC(CO)C(O)C(OC8OC(CO)C(O)C(OC9OC(COC%10OC(CO)C(O)C(O)C%10O)C(O)C(O)C9O)C8O)C7O)C6O)C(C)(C)C5CCC4(C)C3(C)CCC2(C(=O)O)CC1O (centres undefined)	–	-1.4% [at 9.29 µM] (inactive)
COc1cc(/C=C/C(=O)OC2[C@H](O)CC(O)(C(=O)O)C[C@H]2O)ccc1O (some centres undefined)	inactive	–
COc1cc2c(Nc3ccc(Cl)c(Cl)c3F)ncnc2cc1OCC1C[C@@H]2CN(C)C[C@@H]2C1 (some centres undefined)	18.4 µM (active)	–
CCOc1c2c(c(OCC)c3ccccc13)C(=O)N(c1ccc(CC(=O)NS(=O)(=O)c3ccccc3)cc1)C2	inactive	–
COc1ccc([C@@H]2N[C@H](C(=O)O)Cc3c2[nH]c2ccccc32)cc1CN1CCN(c2ccccc2F)CC1	inactive	–
C=C1CCC2C(C)(C)C(O)CCC2(C)C1CCC(C)CCOC(=O)CCC(=O)O (centres undefined)	inactive	–
CC[C@@H](c1ccc(F)c(F)c1)n1c(C(=O)OC)c(-c2ccno2)[nH]c1=S	inactive	–
